The record followed here is ChEMBL document CHEMBL1157539, “Thousands of chemical starting points for antimalarial lead identification” (Nature, 2010).

SMILES strings stand for the structures. Values joined by “and” are separate entries in the source; they are usually repeats but may differ in a detail not shown here. Equal values may be shown once.

For one assay, the system named is Plasmodium falciparum. Kind of assay: GSK_TCMDC: Inhibition of Plasmodium falciparum 3D7 in whole red blood cells, using parasite LDH activity as an index of growth. Test compounds present at 2uM. The assay is classed as functional.
On to `Cc1cc2ccc(CNCCc3ccccc3Br)cc2nc1N.Cl`, for which the Inhibition was determined as 100%.
In turn, `CN1CCC(COC(=O)C(O)(c2ccccc2)c2ccccc2)C1` (stereo not given) [TRICLAZATE] showed an Inhibition of 98%.
The same measure, in the same setting: in the case of `COc1cccc(/C=C/C(=O)NC2CCC(CN3CCC(c4c[nH]c5ccccc45)CC3)CC2)c1` (stereo not given) it was 100% and 94%; in that of `COc1ccc2[nH]cc(C3=CCN(CC4CC4C(=O)c4ccccc4)CC3)c2n1` (stereo not given), 95%.

A further assay concerns Plasmodium falciparum. Kind of assay: GSK_TCMDC: Inhibition of Plasmodium falciparum Dd2 in whole red blood cells, using parasite LDH activity as an index of growth. Test compounds present at 2uM. Type of assay: functional.
For the molecule `Cc1ccc(CC(C)(C)NCC(O)c2cccc(C(F)(F)F)c2)cc1.O=C(O)/C=C/C(=O)O` (stereo not given), the Inhibition was found to be 92%.
`CC[C@H]1CN2CC[C@H]1C[C@H]2[C@H](O)c1cc(-c2cccc(Cl)c2)nc2ccc(OC)cc12.Cl` showed an Inhibition of 99%.
Molecule `CN1C2CCC1c1cc(NC(=O)c3cc(-c4ccc(Cl)cc4)cs3)ccc12.O=C(O)C(F)(F)F` (stereo not given) yielded an Inhibition of 35%.
`Cc1[nH]c2c(C)cc(NS(C)(=O)=O)cc2c1C1CCN(CC2CCN(C(=O)/C=C/c3ccc(Cl)c(Cl)c3)CC2)CC1` gave an Inhibition of 99%.
Same read-out and setting: the figure for `CN1CC=C(c2c[nH]c3ccc(OC(=O)c4ccccc4)cc23)C1` is 97%.
Same read-out and setting: in the case of `CC(=O)Nc1ccc(CN2CCC(N(C)c3cc(NC(=O)c4cccc(F)c4)ccn3)CC2)cc1.O=C(O)C(F)(F)F` it was 0%; in that of `Cc1cc(C)c(CC(C)NCC(O)c2cccc(C(F)(F)F)c2)c(C)c1.Cl` (stereo not given), 99%.
On to `CC1=CC(=O)[C@@H](O)[C@]2(C)[C@H]3[C@@]4(O)OC[C@@]35[C@@H](C[C@@H]12)OC(=O)C[C@H]5[C@@H](C)[C@H]4O` [CHAPARRINONE], for which the Inhibition came out at 98%.
The same measure, in the same setting: in the case of `CC[C@H]1CN2CC[C@H]1C[C@H]2[C@H](O)c1cc(-c2ccccc2C)nc2ccc(OC)cc12.Cl` it was 98%; in that of `CCCCCc1cc(O)c2c(c1)OC(C)(C)CC2C1=CCN(Cc2ccccc2)CC1` (stereo not given), 79%; in that of `CCCCNC(c1ccc(Cl)cc1)C(O)c1ccc(Cl)cc1.Cl` (stereo not given), 98%.
The same measure, in the same setting: the figure for `Cl.O=C(/C=C/c1ccc(Cl)c(Cl)c1)NC1C2CCC1CC(CN1CCC(c3c[nH]c4ccccc34)CC1)C2` (stereo not given) is 100%; for `CC(Cc1ccc(SCCSc2ccccc2)cc1)NCC(O)c1cccc(Cl)c1` (stereo not given) it is 96%; for `FC(F)(F)c1cccc(N2CCC(CN3CCC(c4c[nH]c5ccccc45)CC3)CC2)n1.O=C(O)C(F)(F)F` it is 10%.
`C=CC12CCN(CC1)C(C(O)c1ccnc3ccc(OC)cc13)C2` (stereo not given) came in with an Inhibition of 72%.
The same measure, in the same setting: in the case of `C=C[C@H]1CN2CC[C@@H]1C[C@H]2[C@H](O)c1cc(-c2ccc(F)cc2)nc2ccc(OC)cc12.Cl` it was 98%; in that of `Cc1ccc(CC(C)NCC(O)c2cccc(Cl)c2)cc1F.Cl` (stereo not given), 88%; in that of `O=C(/C=C/c1ccc(Cl)c(Cl)c1)NCCCCCN1C2CCC1CC(c1c[nH]c3ccccc13)C2` (stereo not given), 4%.
Same read-out and setting: in the case of `CCCCCCCc1cc(O)c2c3c(c(=O)oc2c1)CN(C)CC3` it was 100%.
`C/C=C1\CN2CC[C@H]1C[C@H]2[C@H](O)c1ccnc2ccc(O)cc12` returned an Inhibition of 0%.
On the same count and under the same terms, the figure for `CCCCCc1cc(O)c2c(c1)OC(C)(C)CC2C1=CCN(Cc2cnc3ccccc3c2)CC1.Cl.O` (stereo not given) is 98%; for `COC(C(=O)OCCC1CCCN1C)(c1ccccc1)c1ccccc1` (stereo not given) it is 9%; for `Br.Cc1ccccc1C1=CCN(CCCN2c3ccccc3Sc3ccc(Cl)cc32)CC1` it is 30%.
Still for that read-out and setting: in the case of `Cc1ccc(/C=C/C(=O)NC2CCC(CN3CCC(c4c[nH]c5ccccc45)CC3)CC2)cc1C` (stereo not given) it was 71% and 91%; in that of `CC[C@H]1CN2CC[C@H]1C[C@H]2[C@H](O)c1cc(-c2cccc(C)c2)nc2ccc(OC)cc12.Cl`, 100%; in that of `Cc1[nH]c2cc(F)ccc2c1C1=CCN(CCCCC2(C)C(=O)Nc3ccccc32)CC1` (stereo not given), 90%.
For the molecule `CC[C@@]1(O)C(=O)OCc2c1cc1n(c2=O)Cc2c-1nc1cc3c(cc1c2CN1CCOCC1)OCO3.O=C(O)C(F)(F)F`, the Inhibition was 80%.
Same read-out and setting: in the case of `O=C(NC1CCN(CC2(c3ccc(Cl)cc3)CCC2)CC1)c1cscn1` it was 95%.
In turn, `Cl.OC(CNC1CCCCCCC1)c1ccc(Cl)c(Cl)c1` (stereo not given) showed an Inhibition of 99%.
For `CC[C@H]1CN2CC[C@H]1C[C@H]2[C@H](O)c1cc(-c2cccc(F)c2)nc2ccc(OC)cc12.Cl`, the Inhibition was 97%.
On the same count and under the same terms, the figure for `Cn1c(C2CC3CCC(C2)N3CC2CCC(NC(=O)/C=C/c3ccc(Cl)c(Cl)c3)CC2)nc2ccccc21` (stereo not given) is 51%.
On to `CC(C)CNCc1cccc(-c2cccc(CN(C(=O)NC3CCCCC3)C3CCN(Cc4ccccc4)CC3)c2)c1.O=C(O)C(F)(F)F`, for which the Inhibition was 87%.
As to `Cc1cc2ccc(CNCCc3ccccc3Br)cc2nc1N.Cl`, the Inhibition was found to be 48%.
Regarding `CN1CCC(COC(=O)C(O)(c2ccccc2)c2ccccc2)C1` (stereo not given) [TRICLAZATE], the Inhibition was determined as 4%.
The same measure, in the same setting: in the case of `COc1cccc(/C=C/C(=O)NC2CCC(CN3CCC(c4c[nH]c5ccccc45)CC3)CC2)c1` (stereo not given) it was 26% and 38%.
`COc1ccc2[nH]cc(C3=CCN(CC4CC4C(=O)c4ccccc4)CC3)c2n1` (stereo not given): the Inhibition is given as 93%.
